Holding throughout (assay): NCI-60 one-dose screen, 48 h (100 = growth as untreated, 0 = no growth, -100 = all killed)
In one experiment the test system is HOP-92 NSCLC. As to conditions: 10 µM unless noted.
The subject of the next experiment is NCI-H522 lung. As to conditions: 10 µM unless noted.
A further experiment relates to MALME-3M melanoma. To be noted: 10 µM unless noted.
In a further experiment the test system is SNB-19 CNS. As to conditions: 10 µM unless noted.
The subject of a further experiment is SK-MEL-5 melanoma. As to conditions: 10 µM unless noted.
A further experiment has as its system LOX IMVI melanoma. As to conditions: 10 µM unless noted.
The test system of another experiment is EKVX NSCLC. As to conditions: 10 µM unless noted.
The subject of the next experiment is SN12C renal. To be noted: 10 µM unless noted.
Another experiment relates to TK-10 renal. To be noted: 10 µM unless noted.
The subject of the next experiment is CCRF-CEM leukemia. To be noted: 10 µM unless noted.
Another experiment concerns MOLT-4 leukemia. As to conditions: 10 µM.
Another experiment deals with SR leukemia. As to conditions: 10 µM.
For a further experiment, the system named is OVCAR-8 ovarian. As to conditions: 10 µM unless noted.
The test system of the next experiment is IGROV1 ovarian. As to conditions: 10 µM.
The next experiment concerns MDA-MB-435 melanoma. As to conditions: 10 µM unless noted.
The subject of another experiment is HCC-2998 colon. To be noted: 10 µM unless noted.
For a further experiment, the system named is HCT-15 colon. As to conditions: 10 µM.
Another experiment concerns RPMI-8226 leukemia. To be noted: 10 µM unless noted.
Another experiment concerns COLO 205 colon. To be noted: 10 µM.

The panel holds about 83,000 compounds, 20% with a hit somewhere; the sample as a whole holds those more often.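 Interpretation: 100, growth as untreated; towards 0, rising growth inhibition; 0, no net growth; 0 to -100, cell death. Compounds scoring below 10 were considered active.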 Unmarked numbers belong to inactive results. Active and inactive are the calls of the source.

As to `O=C1NC2(CCNCC2)Nc2ccccc21`, the growth is 107% in the experiment on HOP-92 NSCLC; 97.5% with NCI-H522 lung; 117% with MALME-3M melanoma; 96.2% with SNB-19 CNS; 114% in the experiment with SK-MEL-5 melanoma; 102% in the experiment on LOX IMVI melanoma. In addition, the growth in the experiment with EKVX NSCLC is 109%; with SN12C renal it was 99.1%; with TK-10 renal it was 98.3%; in the experiment on CCRF-CEM leukemia, 94.9%; with MOLT-4 leukemia it was 84.7%; in the experiment with SR leukemia it was 86.9%. In addition, the growth in the experiment with OVCAR-8 ovarian is 84.4%; in the experiment with IGROV1 ovarian, 113%; with MDA-MB-435 melanoma, 104%; in the experiment on HCC-2998 colon, 103%.

On to `CCN(CC)CCOc1c(C(C)C)cccc1C(C)C`, for which the growth with HOP-92 NSCLC is 106%; in the experiment with NCI-H522 lung, 93.3%; in the experiment on MALME-3M melanoma it was 107%; in the experiment on HCT-15 colon it was 98.4%; in the experiment on SNB-19 CNS, 106%; with SK-MEL-5 melanoma, 101%. Besides, the growth was 99.5% in the experiment on LOX IMVI melanoma; 96.5% in the experiment on EKVX NSCLC; 105% in the experiment with SN12C renal; 102% in the experiment with CCRF-CEM leukemia; 102% with MOLT-4 leukemia; -1.29% (active) in the experiment with SR leukemia. Further, the growth with RPMI-8226 leukemia is 103%; in the experiment on OVCAR-8 ovarian, 100%; with IGROV1 ovarian, 101%; in the experiment with MDA-MB-435 melanoma it was 114%; in the experiment on HCC-2998 colon it was 102%.

For the compound `CCOC(=O)Nc1cc(Cl)c([N+](=O)[O-])c(NC(=O)OCC)n1`, the growth was 78.2% in the experiment with HOP-92 NSCLC; 7.41% (active) in the experiment on NCI-H522 lung; 115% in the experiment with COLO 205 colon; 99.3% in the experiment with MALME-3M melanoma; 98.1% with SNB-19 CNS; 61.5% with LOX IMVI melanoma. Moreover, the growth in the experiment with SN12C renal is 96.5%; in the experiment with TK-10 renal, 103%; in the experiment on CCRF-CEM leukemia it was 33.1%; in the experiment on MOLT-4 leukemia it was 79.6%; in the experiment on SR leukemia, -22.8% (active); in the experiment on RPMI-8226 leukemia, 71.5%. Also, the growth in the experiment on IGROV1 ovarian was 55.6%; in the experiment on MDA-MB-435 melanoma it was 65.4%; in the experiment on HCC-2998 colon it was 103%.

Turning to `O=C(CCCN1CCC2(CC1)C(=O)NCN2c1ccc(F)cc1)c1ccc(F)cc1`, the growth was 102% in the experiment on HOP-92 NSCLC; 87.5% in the experiment on NCI-H522 lung; 124% in the experiment on COLO 205 colon; 94.7% in the experiment on MALME-3M melanoma; 105% with HCT-15 colon; 95.6% in the experiment with SNB-19 CNS. For the same compound, the growth with LOX IMVI melanoma is 106%; in the experiment with EKVX NSCLC, 135%; in the experiment with SN12C renal it was 98%; in the experiment with TK-10 renal it was 102%; in the experiment on CCRF-CEM leukemia, 96.9%; in the experiment with MOLT-4 leukemia, 103%. The growth in the experiment on SR leukemia was 99.2%; in the experiment with OVCAR-8 ovarian, 97.8%; in the experiment with IGROV1 ovarian it was 71.9%; with MDA-MB-435 melanoma it was 109%.

On to `CC(C)(NC(=O)c1nn(CCCCCF)c2ccccc12)c1ccccc1`, for which the growth with HOP-92 NSCLC was 68.6%; with NCI-H522 lung, 64.3%; in the experiment with MALME-3M melanoma, 108%; in the experiment on HCT-15 colon, 96.3%; with SNB-19 CNS, 106%; in the experiment on SK-MEL-5 melanoma it was 90.3%. In addition, the growth with LOX IMVI melanoma is 96.3%; with EKVX NSCLC it was 94.7%; in the experiment on SN12C renal, 101%; in the experiment with TK-10 renal it was 103%; in the experiment with MOLT-4 leukemia it was 71.9%; in the experiment on RPMI-8226 leukemia, 78.6%. For the same compound, the growth was 83.5% with OVCAR-8 ovarian, 101% in the experiment with IGROV1 ovarian, 103% in the experiment on MDA-MB-435 melanoma and 105% in the experiment on HCC-2998 colon.

As to `Nc1ccc([N+](=O)[O-])c2c1Oc1ccccc1O2`, the growth in the experiment on HOP-92 NSCLC is 84.4%; in the experiment with COLO 205 colon it was 99.3%; in the experiment with MALME-3M melanoma it was 121%; in the experiment with HCT-15 colon, 87.8%; in the experiment with SNB-19 CNS, 80.8%; in the experiment on LOX IMVI melanoma it was 103%. The growth was 91.9% in the experiment on EKVX NSCLC; 98% in the experiment with SN12C renal; 94.4% in the experiment on TK-10 renal; 91.2% in the experiment with CCRF-CEM leukemia; 79.7% in the experiment with MOLT-4 leukemia; 105% in the experiment with RPMI-8226 leukemia. Moreover, the values for the growth in the experiment with OVCAR-8 ovarian and in the experiment on HCC-2998 colon were 92.9% and 108%, respectively.

Turning to `CCCCCCCCCCCCOc1ccc(C(=O)Oc2ccc(CSP3(=O)OCC4OC(n5cnc6c(N)ncnc65)C(F)C4OP(=O)(O)OCC4OC(n5ccc(=O)[nH]c5=O)C(F)C4O3)cc2)cc1` (configuration not stated), the growth is 86.9% in the experiment on HOP-92 NSCLC; 69.4% in the experiment with NCI-H522 lung; 114% in the experiment on MALME-3M melanoma; 101% with HCT-15 colon; 101% in the experiment on SNB-19 CNS; 109% in the experiment on SK-MEL-5 melanoma. The growth with LOX IMVI melanoma was 85.9%; in the experiment on EKVX NSCLC it was 107%; with SN12C renal, 109%; with TK-10 renal, 77.5%; with CCRF-CEM leukemia, 68.3%; in the experiment with SR leukemia, 25.1%. Besides, the growth in the experiment on RPMI-8226 leukemia is 72.2%; with OVCAR-8 ovarian, 109%; in the experiment on MDA-MB-435 melanoma, 106%; in the experiment on HCC-2998 colon, 105%.

Turning to `OC1(c2ccc(Cl)cc2Cl)c2ccccc2C2=NCCN21` (configuration not stated), the growth is -2.5% (active) with HOP-92 NSCLC; 90.6% in the experiment with COLO 205 colon; 100% in the experiment on MALME-3M melanoma; 101% with HCT-15 colon; 101% with SNB-19 CNS; 83% in the experiment with SK-MEL-5 melanoma. The growth in the experiment with LOX IMVI melanoma was 90.7%; with EKVX NSCLC it was 97.9%; in the experiment with SN12C renal it was 92.4%; in the experiment with TK-10 renal, 76.6%; in the experiment with CCRF-CEM leukemia, 90.5%; in the experiment with MOLT-4 leukemia, 78.9%. Further, the growth in the experiment with RPMI-8226 leukemia was 82.3%; in the experiment on OVCAR-8 ovarian it was 102%; with MDA-MB-435 melanoma, 98%; in the experiment on HCC-2998 colon, 75.3%.

For `C[C@@H]1CC[C@@H]2[C@@H]1[C@H](OC(=O)/C=C/C1CCCCC1)[C@]1(C3CCCCC3)C[C@@H](OC(=O)CO)[C@@]2(C)O1`, the growth is 41.6% in the experiment with HOP-92 NSCLC; 46.9% in the experiment with NCI-H522 lung; 78.8% in the experiment on MALME-3M melanoma; 85.8% with SNB-19 CNS; 84.8% in the experiment with SK-MEL-5 melanoma; 78.1% with EKVX NSCLC. Moreover, the growth in the experiment on TK-10 renal is 81.7%; in the experiment on CCRF-CEM leukemia it was 41.1%; in the experiment with RPMI-8226 leukemia, 25.3%; with OVCAR-8 ovarian, 23%; in the experiment with MDA-MB-435 melanoma, 72.9%; in the experiment with HCC-2998 colon, 49.5%.

`COc1cccc2c1C(=O)c1c(O)c3c(c(O)c1C2=O)CC(O)(/C(C)=N/NC(=O)CCC(=O)N/N=C(\C)C1(O)Cc2c(O)c4c(c(O)c2C(OC2CC(N)C(O)C(C)O2)C1)C(=O)c1c(OC)cccc1C4=O)CC3OC1CC(N)C(O)C(C)O1` (configuration not stated): the growth in the experiment with HOP-92 NSCLC is -40.3% [5 µM] (active); in the experiment with NCI-H522 lung, -47% [5 µM] (active); with MALME-3M melanoma, -99.1% [5 µM] (active); in the experiment on SNB-19 CNS it was -20.9% [5 µM] (active); with SK-MEL-5 melanoma it was -100% [5 µM] (active); with LOX IMVI melanoma it was -35.3% [5 µM] (active). In addition, the growth in the experiment on EKVX NSCLC is -19.4% [5 µM] (active); in the experiment with SN12C renal it was -5.24% [5 µM] (active); in the experiment with TK-10 renal, -43.1% [5 µM] (active); with CCRF-CEM leukemia, -25.2% [5 µM] (active); with RPMI-8226 leukemia, -38% [5 µM] (active); in the experiment on OVCAR-8 ovarian, 13.1% [5 µM]. The figures for the growth with MDA-MB-435 melanoma and in the experiment on HCC-2998 colon were -85.2% [5 µM] (active) and -94.5% [5 µM] (active), respectively.

For the origin of these results see PubChem BioAssay (NCI).
